According to PubChem BioAssay (EPA / NIEHS):
Inconclusive results are not listed. Activity calls are given as the source filed them. Rule for the calls: active = hit-call score of the fitted dose curve at least 0.9, where 1 is the maximum; inconclusive = response in the unintended direction; inactive = score below 0.9.

Biological target: human Esterase Plasma (ES), BCHE (gene 590) (UniProt P06276)
Assay: NVS_ENZ_hES: NovaScreen (NVS) Enzymatic Assay for human Esterase Plasma (ES) (AID 2283157)
Summary of the method: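 Human plasma-derived enzyme, cell-free, colorimetric readout at 0.25 h. Primary screen 25 uM in duplicate; hits (e.g. ≥30% inhibition) rerun singleton up to 50 uM. DMSO = negative control/baseline.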

Chain of human Esterase Plasma (ES), BCHE (gene 590) (P06276 whole entry, looked up): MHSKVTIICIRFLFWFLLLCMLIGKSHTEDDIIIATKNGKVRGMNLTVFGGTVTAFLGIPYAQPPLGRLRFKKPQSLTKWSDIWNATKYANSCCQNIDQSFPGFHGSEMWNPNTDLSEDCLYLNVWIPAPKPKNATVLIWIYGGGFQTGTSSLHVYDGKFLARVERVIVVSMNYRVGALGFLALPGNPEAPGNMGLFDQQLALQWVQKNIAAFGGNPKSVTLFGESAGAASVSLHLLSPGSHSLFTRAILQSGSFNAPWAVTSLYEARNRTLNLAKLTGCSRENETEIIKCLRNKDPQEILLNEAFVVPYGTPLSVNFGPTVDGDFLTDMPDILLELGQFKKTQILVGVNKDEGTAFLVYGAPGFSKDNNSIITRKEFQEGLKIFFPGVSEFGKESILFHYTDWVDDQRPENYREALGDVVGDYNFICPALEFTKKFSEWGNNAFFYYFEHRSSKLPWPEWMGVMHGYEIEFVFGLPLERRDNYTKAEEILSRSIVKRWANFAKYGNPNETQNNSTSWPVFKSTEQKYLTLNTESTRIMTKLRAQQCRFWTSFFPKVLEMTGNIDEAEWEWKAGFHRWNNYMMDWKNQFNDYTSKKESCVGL

For `c1ccc2c(c1)ccc1ncccc12`, the AC50 was 20.2 µM (active).
